Mtb betalactam = beta-lactam sensitization of Mtb H37Rv; AID 434955; inhibition, % at 25 µM; M. tuberculosis H37Rv growth with meropenem, percent inhibition; actives 0.27% (n = 330,000);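 also: growth measured after seven days incubation then overnight dye step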
RecA intein inh = Mtb RecA intein splicing inhibition; cell-free RecA intein splicing, fluorescence; inhibition, % (no concentration beside the values); actives 0.75% (n = 290,000); AID 2221; in the data active = inhibition above about 30%; inconclusive = no clear call, values can overlap the other calls
Target sequence (P9WHJ3 whole entry, looked up): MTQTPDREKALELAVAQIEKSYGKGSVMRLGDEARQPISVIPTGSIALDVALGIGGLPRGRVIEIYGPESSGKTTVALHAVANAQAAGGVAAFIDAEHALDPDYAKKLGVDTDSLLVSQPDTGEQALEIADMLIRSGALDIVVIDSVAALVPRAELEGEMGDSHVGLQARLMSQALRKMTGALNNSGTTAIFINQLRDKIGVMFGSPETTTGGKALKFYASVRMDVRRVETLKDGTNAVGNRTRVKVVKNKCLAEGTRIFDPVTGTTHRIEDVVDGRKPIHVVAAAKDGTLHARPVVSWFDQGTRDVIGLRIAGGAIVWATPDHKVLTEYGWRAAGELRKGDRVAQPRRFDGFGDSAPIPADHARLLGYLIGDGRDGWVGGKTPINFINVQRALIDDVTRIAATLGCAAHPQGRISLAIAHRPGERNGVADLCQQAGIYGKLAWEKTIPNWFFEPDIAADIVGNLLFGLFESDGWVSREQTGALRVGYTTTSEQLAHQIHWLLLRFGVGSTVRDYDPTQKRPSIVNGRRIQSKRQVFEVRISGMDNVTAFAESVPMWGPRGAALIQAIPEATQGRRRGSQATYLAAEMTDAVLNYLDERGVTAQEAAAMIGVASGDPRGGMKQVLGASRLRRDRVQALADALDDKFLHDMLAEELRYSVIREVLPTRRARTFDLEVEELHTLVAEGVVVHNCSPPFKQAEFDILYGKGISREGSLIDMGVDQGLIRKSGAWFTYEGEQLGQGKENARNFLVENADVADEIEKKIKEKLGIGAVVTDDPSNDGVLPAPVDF
Rv3671c inh = inhibitors of M. tuberculosis serine protease Rv3671c; P9WHR9; inhibition, % at 5.96 µM; actives 0.048% (n = 320,000); AID 2606; in the data active = inhibition above about 38%;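 also: extracellular domain of Rv3671c used as enzyme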
Mtb UGM inh = blocks M. tuberculosis UGM enzyme; actives 0.06% (n = 320,000); purified UGM, fluorescence polarization probe displacement; P9WIQ1; AID 504406; inhibition, % at 10 µM; in the data active = inhibition above about 10%, passing the limit was not always enough; inconclusive = no clear call, values can overlap the other calls
Mtb hypoxia rep = reduces hypoxia-regulated biosensor signal in M. tuberculosis | actives 0.1% (n = 300,000) | M. tuberculosis hypoxia-regulated fluorescent reporter, fluorescence | fluorescence inhibition, % (test concentration not listed); in the data active = fluorescence inhibition mostly above about 23%, no sharp cut-off; inactive = mostly below about 17%
GFP chromophore = counter-screen GFP chromophore formation inhibition. shares compounds with RecA intein inh. cell-free GFP chromophore formation, fluorescence. EC50, µM. actives 83% (n = 2,100)
Rv3671c confirm = confirmation of M. tuberculosis Rv3671c protease inhibitors | shares compounds with Rv3671c inh | inhibition, % at 5.96 µM | actives 40% (n = 140) | AID 2761; in the data active = inhibition above about 38%
Each line names hits and unclear results; the compound was inactive in the other large screens (follow-up assays come after a bar, where shown). The list is not random: actives were taken first. Their share in the collection is about 0.77%. Unless noted, no rule for the calls is given here.

Cc1ccc(S(=O)(=O)N(C(=O)c2ccncc2)c2ccc(OC(=O)c3ccncc3)c3ccccc23)cc1	RecA intein inh 47 | GFP chromophore 0.75
CC1=NN(c2ccccc2)C(=O)/C1=C/c1c(O)n(-c2ccc(F)c(Cl)c2)[nH]c1=O	RecA intein inh 50, Rv3671c inh 48 | GFP chromophore 32 | Rv3671c confirm inactive
CCN1C(=O)C(CC(=O)Nc2ccc(F)cc2)N(CCc2ccc(OC)cc2)C1=S (configuration not stated)	Rv3671c inh 50.6 (no result: Mtb hypoxia rep) | Rv3671c confirm inactive
C=CCn1c(-c2cccnc2Cl)nc2cc(Cl)c(Cl)cc21	none
COCC(C)NC(=O)CCS(=O)(=O)c1nc(-c2ccc(OC)cc2)cc(C(F)(F)F)n1 (configuration not stated)	RecA intein inh 33 | GFP chromophore 35
O=C1CCCC2=C1C(c1ccc(Cl)cc1)C1C(=O)c3ccccc3C1=N2 (configuration not stated)	Rv3671c inh 40 | Rv3671c confirm inactive
CCOc1ccccc1CNc1ccc(O)cc1	RecA intein inh 82 (no result: Mtb betalactam, Rv3671c inh, Mtb UGM inh) | GFP chromophore 23
CCOc1cccc(C2C(C(=O)c3ccc(C)o3)=C(O)C(=O)N2Cc2ccncc2)c1 (configuration not stated)	none
Cn1nc(C(C)(C)C)cc1C(=O)Sc1cccc(Br)c1	RecA intein inh 43 (no result: Mtb hypoxia rep)
Cc1[nH]nc2c1C(c1ccoc1)C(C#N)=C(N)O2 (configuration not stated)	RecA intein inh 84 | GFP chromophore 18
Oc1c(C=C2N=c3ccccc3=N2)sc(=S)n1-c1ccc(F)cc1	none
CC(C(=O)CC(=O)OC(C)(C)C)C(O)c1ccccc1 (configuration not stated)	none (no result: Mtb betalactam, RecA intein inh, Rv3671c inh, Mtb UGM inh)
C=CCOC(=O)C1=C(C)OC(N)=C(C#N)C1c1ccoc1 (configuration not stated)	Mtb betalactam inconclusive (no result: RecA intein inh)
CC(/C=N/NC(=O)Cc1cc(=O)[nH][nH]1)=C\c1ccccc1	RecA intein inh 89 (no result: Mtb hypoxia rep) | GFP chromophore 6.7
COC(=O)C1=C(c2ccc(Cl)c(C(F)(F)F)c2)CC2CCC1N2C(=O)NCCOc1ccc(OC)cc1 (configuration not stated)	none (no result: Mtb betalactam, RecA intein inh, Rv3671c inh, Mtb UGM inh)
CN1CCN(C(c2ccc(C(F)(F)F)cc2)c2cc(Cl)c3cccnc3c2O)CC1 (configuration not stated)	RecA intein inh 44 (no result: Mtb hypoxia rep) | GFP chromophore 18
COc1cc(/C=C2\SC(N)=NC2=O)ccc1OCC(=O)Nc1ccccc1C	Mtb hypoxia rep 57 (no result: RecA intein inh)
Cc1[nH]nc2c1[C@@H](c1ccccc1[N+](=O)[O-])C(C#N)=C(N)O2	none
O=[N+]([O-])c1c(Nc2ccccc2O)ccc2nonc12	none
CSC[C@@H]1NC(=S)N(c2ccc(C)cc2)C1=O	Rv3671c inh 90.5 | Rv3671c confirm 83.3
CCOC(=O)CS(=O)(=O)c1nc(-c2ccccc2)cc(C(F)(F)F)n1	RecA intein inh 72 (no result: Mtb hypoxia rep) | GFP chromophore 5.9
CS(=O)(=O)c1nc(-c2ccc(F)cc2)cc(C(F)(F)F)n1	none (no result: Mtb betalactam, RecA intein inh, Rv3671c inh, Mtb UGM inh)
CCN(CC)c1ccc2nc3c4ccccc4c(=O)cc-3oc2c1	none (no result: Rv3671c inh)
CS(=O)(=O)C1=NSC2=NC(=O)/C(=C\c3ccc(OC(=O)c4ccco4)cc3)C(=N)N21	RecA intein inh 35 (no result: Mtb hypoxia rep) | GFP chromophore inactive
COc1cccc(N2C(CC(=O)O)c3ccccc3S2(=O)=O)c1 (configuration not stated)	none (no result: Mtb betalactam, RecA intein inh, Rv3671c inh, Mtb UGM inh)
NC(N)=NCCCC(NC(=O)OCc1ccccc1)C(=O)O (configuration not stated)	none (no result: Mtb betalactam, RecA intein inh, Rv3671c inh, Mtb UGM inh)
O=C1c2ccccc2C(=O)c2c1cccc2N1CCCC1	none
CCc1ccc(C(=O)COC(=O)c2cncc(Br)c2)cc1	none
O=C(Cn1cnc2c(nnn2-c2ccc(F)cc2)c1=O)NCC1CCCO1 (configuration not stated)	none
CCCNC1=C(N(C(C)=O)c2cccc(F)c2)C(=O)c2ccccc2C1=O	RecA intein inh 63.1 | GFP chromophore 14.5
COc1cc(/C=C/c2cc[n+](C)cc2)ccc1OCC(=O)Nc1ccc(Cl)c(Cl)c1	RecA intein inh 40
COc1ccc(C(O)c2nccc3cc(OC)c(OC)cc23)cc1OC (configuration not stated)	RecA intein inh 53 | GFP chromophore 25
COc1ccc(NC(=O)N(C)CC2Oc3ccc(NC(=O)Nc4ccc5c(c4)OCO5)cc3C(=O)N(C(C)CO)CC2C)cc1 (configuration not stated)	none (no result: Mtb betalactam, RecA intein inh, Rv3671c inh, Mtb UGM inh)
Cc1[nH]n(-c2ncc(-c3ccccc3)s2)c(=O)c1C(c1ccc(Br)cc1)C(C#N)C#N (configuration not stated)	none
Cc1n[nH]c(=O)c2c(NC(=O)CSc3nc4ccccc4c(=O)n3CCCOC(C)C)oc(C)c12	Rv3671c inh 91.9 (no result: Mtb hypoxia rep) | Rv3671c confirm inactive
CC1=C(C(N)=O)C(c2cccs2)n2nc(-c3cccc(C)c3)nc2N1 (configuration not stated)	Rv3671c inh 43 | Rv3671c confirm 52
Cc1ccc(S(=O)(=O)N(C(=O)c2ccncc2)c2ccc(OC(=O)c3ccncc3)c3ccccc23)c(C)c1	RecA intein inh 98 (no result: Mtb hypoxia rep) | GFP chromophore inactive
FC(F)(F)c1nnc(-c2ccccc2)nc1Sc1ccc(Cl)cc1	none
CN(CCc1cnn(C)c1)C(=O)C1CCC(=O)N(CC2CCCCC2)C1 (configuration not stated)	RecA intein inh 46 | GFP chromophore inactive
O=C(NN(c1ccccc1)c1ccccc1)c1ccc([N+](=O)[O-])o1	none
O=C(N/N=C/c1cc(Br)ccc1O)c1ccncc1	Rv3671c inh 41.4 (no result: Mtb hypoxia rep) | Rv3671c confirm inactive
COc1cc(C2C(C#N)=C(N)Oc3n[nH]c(C)c32)cc2c1OCO2 (configuration not stated)	RecA intein inh 92 | GFP chromophore 4.9
COc1ccc(OC)c(-c2c3cc(O)c(=O)cc-3oc3cc(O)c(O)cc23)c1	Rv3671c inh 63 (no result: RecA intein inh, Mtb hypoxia rep) | Rv3671c confirm 76
COc1ccc(S(=O)(=O)Nc2cccc3c2OC(CN(C)S(=O)(=O)c2ccc(Cl)cc2)C(C)CN(C(C)CO)C3=O)cc1 (configuration not stated)	none (no result: Mtb betalactam, RecA intein inh, Rv3671c inh, Mtb UGM inh)
O=C(CS(=O)c1ccc(C(F)(F)F)cc1[N+](=O)[O-])Oc1ccccc1 (configuration not stated)	RecA intein inh 66.0 | GFP chromophore 14.8
Cc1ccc2nc(-c3cccs3)oc(=O)c2c1	RecA intein inh 32, Rv3671c inh 52 | GFP chromophore inactive | Rv3671c confirm 63
CC(=O)Oc1ccc2c(c1)Oc1cc(OC(C)=O)ccc1C21OC(=O)c2ccccc21	Rv3671c inh 121.5, Mtb UGM inh inconclusive (no result: RecA intein inh) | Rv3671c confirm 122.5
Cc1nn(-c2ccccc2C(=O)O)c(=O)c2ccccc12	none

Compound activity (PubChem BioAssay)
